HepG2 tox – qHTS for Inhibitors of TGF-b: Cytotox Counterscreen; HepG2 CAGA-GFP viability, ATP luminescence, 18 h; AID 588856, 2011; Potency, µM (top dose mostly 46.1 µM), without a hit: top-dose activity change, negative = cytotoxicity, most hits filed as cytotoxic; 0.76% of 410,000 active
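HepG2 CAGA-GFP cells (1000/well, DMEM with 1% FBS) received compound, then TGF-beta at 500 pg/mL final, and were incubated 18 hours at 37 degrees C. Viability was read by CellTiter-Glo luminescence. Media-only wells were set as complete cell-killing and DMSO as no toxicity.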
KB-V1 cytotox – qHTS assay for MDR1-selective chemotherapeutics: Primary screen using the drug-selected MDR subline cells KB-V1; KB-V1 MDR cells viability, CellTiter-Glo, 72 h; 3.4% of 400,000 active; AID 1347076, 2019; Potency, µM (top dose mostly 46.1 µM), actives largely listed as cytotoxic; note: % is set by controls: 0 for no effect and ±100 for the full control effect; nearly all actives have a fitted effect of over 60% in size
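Following 72 h at 37 degrees C with compound, KB-V1 cell viability was read by CellTiter-Glo luminescence, medium being phenol-red-free DMEM plus 10% FBS; concentration-response parameters came from normalized, curve-fitted qHTS data.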
ATXN2 expr inh – Primary qHTS for Inhibitors of ATXN expression | HEK-293 ATXN2-luciferase reporter, luminescence, 24 h | Potency, µM (series often up to 57 µM), inactives show at the top dose activity change, negative = inhibition, most hits filed as inhibitors | 0.72% of 360,000 active | AID 1745845, 2022; note: % is set by controls: 0 for no effect and ±100 for the full control effect; nearly all actives have a fitted effect of over 55% in size
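qHTS (up to 57 uM final) was run with 24 h compound exposure of reporter cells at 37 °C. Each well was multiplexed: SteadyGlo luminescence measured ATXN2-luciferase expression after a fluorogenic Gly-Phe-AFC viability readout (25 uM final).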
KB-3-1 tox – qHTS assay for MDR1-selective chemotherapeutics: Primary screen using the parental adenocarcinoma cell KB-3-1; KB-3-1 viability, CellTiter-Glo ATP luminescence, 72 h; Potency, µM (titrated, usually from 46.1 µM), hits mostly cytotoxic; 1.4% of 400,000 active; AID 1347075, 2019; note: % is set by controls: 0 for no effect and ±100 for the full control effect; nearly all actives have a fitted effect of over 60% in size
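Cells are dispensed, compounds pinned in, plates held at 37 °C for 72 h, then CellTiter-Glo is added and luminescence read after 10 minutes. Cell line: parental KB-3-1 in phenol-red-free DMEM, 10% FBS.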
ATXN viability – Viability Counterscreen for Primary qHTS for Inhibitors of ATXN expression | Potency, µM (top dose mostly 56.7 µM), usual class: cytotoxic | S2 cells (HEK-293 line with an ATXN2-luciferase reporter) viability, CellTiter-Fluor protease fluorescence, 24 h | 0.49% of 400,000 active; note: nearly all actives have a fitted effect of over 40% in size
TGFb SMAD3 inh – qHTS for Inhibitors of TGF-b | AID 588855, 2011 | HepG2 CAGA-GFP TGF-b/SMAD3 reporter, GFP fluorescence, 18 h; TGF-beta stimulated, 500 pg/mL final | 1.2% of 410,000 active | Potency, µM (doses to about 46.1 µM), for the others: at the highest dose activity, negative = inhibition, usual class: inhibitors; note: % is set by controls: 0 for no effect and ±100 for the full control effect; nearly all actives have a fitted effect of over 65% in size
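Cell-based qHTS in HEPG2 carrying a CAGA-GFP Smad reporter; compounds added before 500 pg/mL final TGF-beta, 18 h incubation at 37 degrees C, GFP fluorescence quantified per cell by imaging cytometry.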
Numbers without * were called inactive; i = inactive; ? = inconclusive; / = no result shown; [ ] = remark or other dose. A selection: hits, their analogues and other compounds. The true share with any hit is near 5.9%. Calls come from the whole dose curve; as a rule, active = well fitted curve in the direction sought with a large enough effect; inconclusive = small, poorly fitted or top-dose-only effect, or another doubt; inactive = no such curve, though single readings can be large; an effect the other way counts as inactive or inconclusive. Potency is the fitted concentration of half-maximal effect.

SMILES	HepG2 tox	KB-V1 cytotox	ATXN2 expr inh	KB-3-1 tox	ATXN viability	TGFb SMAD3 inh
COc1cc(NS(=O)(=O)c2ccc3[nH]c4c(c3c2)CCCC4)cc(OC)c1OC	-45.2%	?	?	0.0651µM*	?	?
CN(C(=O)NCc1noc2ccccc12)c1cccc(Cl)c1	-9.2%	i	6.9%	i	i	-11.3%
COc1ccc2[nH]c(=O)c(CN(CC3CCCO3)C(=S)Nc3ccccc3)cc2c1 (centres undefined)	-20.2%	i	/	i	i	?
Cc1ccc(C(=O)COC(=O)c2cc(=O)[nH]c3ccccc23)cc1	-10.2%	i	22.1%	i	i	-8.1%
O=S(=O)(c1ccccc1)N(Cc1ccccc1)c1ccccn1	-0.6%	8.2µM*	2.4%	?	i	-2.6%
CN(CCO)C(=O)c1cn(C2CCCN(Cc3ccc4ccccc4c3)C2)nn1 (centres undefined)	/	/	/	/	i	/
CC(CCc1ccccc1)NC(=O)c1ccc(C(=O)NC(C)CCc2ccccc2)cc1 (centres undefined)	-20.3%	i	6.31µM*	i	?	-6.6%
O=C(O[C@H]1[C@H](Cc2ccccc2)NS(=O)(=O)[C@H]2C[C@@H]3C=C[C@]12O3)c1ccccc1Br	10.0%	i	/	i	/	-4.6%
COc1ccc(-c2nnc3c4ccccc4c(C)nn23)cc1	-13.9%	3.66µM*	38.4%	i	i	?
CC[n+]1c(/C=C/c2c[nH]c3ccccc23)ccc2cc(C)ccc21	-33.9%	i	?	9.2µM*	?	70.7%
CN(CC(=O)NC1CCN(Cc2ccccc2)CC1)S(=O)(=O)c1ccc(Cl)cc1	5.9%	i	/	i	?	-2.5%
CCC[N+]1(CC#CCC(c2ccccc2)c2ccccc2)CCCCC1	-28.6%	i	?	2.59µM*	?	-6.8%
COC1=CC(=O)C=C(OC)C1=O	-118.1%	i	5.62µM*	?	?	?
CN(C)/[N+]([O-])=N\Oc1cc(OC(=O)c2ccc(N)cc2)c([N+](=O)[O-])cc1[N+](=O)[O-]	0.9%	/	/	/	/	-4.3%
CCc1nn(CC(=O)NCc2cccc(OC)c2)c(=O)c2cc3cc(F)ccc3n12	-22.3%	i	3.1%	i	?	-9.0%
N#CC1=C(N)OC2=C(CC/C2=C\c2ccccc2)C1c1ccccc1 (centres undefined)	-1.4%	?	13.0%	?	/	66.4%
CCC1CN(CC(=O)NCc2cccc(Br)c2)c2ccccc2S1 (centres undefined)	-37.7%	?	3.0%	i	i	-23.2%
O=C(CN1C(=O)/C(=C\c2ccc(F)cc2)Oc2ccccc21)N1CCN(c2ccccn2)CC1	-28.2%	7.31µM*	-16.9%	i	i	?
Cc1c(Cl)cccc1NC(=O)Nc1cnccn1	6.9%	?	9.2%	16.4µM*	i	7.4%
OC(COCC(F)(F)C(F)(F)C(F)(F)C(F)F)Cn1c2ccccc2c2ccccc21 (centres undefined)	17.8µM*	i	?	?	?	?
CCc1cc(-c2n[nH]c(=S)n2-c2ccccc2C)cs1	-47.5%	18.4µM*	0.6%	i	i	-16.3%
COC(=O)c1ccccc1S(=O)(=O)N(Cc1cc2ccc(OC)cc2[nH]c1=O)CC1CCCO1 (centres undefined)	-9.0%	14.6µM*	-1.7%	i	i	-19.4%
COc1ccccc1OCC(=O)N(Cc1ccc(N(C)C)cc1)CC1CCCO1 (centres undefined)	-3.5%	/	/	/	/	-14.5%
Cc1cc(-c2ccnc(-n3ncc(C(=O)NCC4CCCO4)c3C3CC3)n2)c(C)s1 (centres undefined)	/	/	/	/	i	/
CCc1cc(-c2n[nH]c(=S)n2Cc2ccccc2)cs1	0.6%	20.6µM*	-5.2%	i	?	-6.3%
